Only some compounds are listed: those with a hit (about 19% of all), similar ones and a draw of the others.
TDP1 cell CPT = qHTS for Inhibitors of human tyrosyl-DNA phosphodiesterase 1 (TDP1): qHTS in cells in presence of CPT. chicken DT40 Tdp1-/-;hTDP1 cells + 20 nM CPT, ATP luminescence, 48 h. Potency, µM (series often up to 46.2 µM), for the others: at the top dose activity change, negative = growth inhibition, hits mostly inhibitors. actives 12% (n = 420,000); note: potency is the fitted concentration of half-maximal effect; % is set by controls: 0 for no effect and ±100 for the full control effect; nearly all actives have a fitted effect of over 55% in size
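Cell growth measured by CellTiter-Glo luminescence after a minimum 48 h, 37 C compound exposure with 20 nM CPT in Tdp1-knockout DT40 cells stably expressing hTDP1, seeded 400/well; qHTS titration format.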
MCF10A rerep = A quantitative high throughput screen for small molecules that induce DNA re-replication in MCF 10a normal breast cells; actives 2.9% (n = 350,000); AID 624296, 2012; Potency, µM (top dose mostly 46.1 µM), for the others: at the top dose activity, positive = re-replication, most hits filed as activators; MCF 10A DNA re-replication, Hoechst nuclear intensity, 48 h; note: potency is the fitted concentration of half-maximal effect; % of control where 0% means no effect; nearly all actives have a fitted effect of over 50% in size
SW480 rereplic = A quantitative high throughput screen for small molecules that induce DNA re-replication in SW480 colon adenocarcinoma cells. SW480 DNA re-replication, Hoechst DNA content imaging, 48 h. Potency, µM (doses to about 46.1 µM), for the others: at the top dose re-replication activation, most hits filed as activators. actives 1.8% (n = 340,000). AID 624297, 2012; note: potency is the fitted concentration of half-maximal effect; % of control where 0% means no effect; nearly all actives have a fitted effect of over 55% in size
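Compounds, transferred as 23 nL by pin tool, were incubated with cells for 48 hr; DNA content per nucleus was then quantified by Hoechst staining and fluorescence plate imaging.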
BCR signal inh = qHTS Assay to Find Inhibitors of Chronic Active B-Cell Receptor Signaling; ABC-DLBCL IkBa-CBG/CBR reporter, luminescence ratio, 4 h; Potency, µM (doses to about 46.1 µM), without a hit: at the top dose activity change, negative = inhibition, actives largely listed as inhibitors; actives 0.05% (n = 340,000); active = well fitted inhibition curve with a large enough effect in the signal ratio, with a control signal flat, not every such curve was filed as active; inconclusive = small, poorly fitted or top-dose-only effect, or effect the other way, or a change in a side signal; the % refers to the signal ratio;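 note: potency is the fitted concentration of half-maximal effect; plate controls were basal doxycycline-induced cells for no effect and cells given 10 µM MG132 for full effect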
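Compounds up to 46 uM were incubated four hours with TMD8 cells whose green CBG68 luciferase is fused to IkappaBalpha; red CBR luminescence normalised the signal, and concentration-effect curves were fitted to fusion, red and ratio data.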
IL1B secr inh = qHTS for Inhibitors of Inflammasome Signaling: IL-1-beta AlphaLISA Primary Screen | activity change, % at 57.5 µM | AID 743279, 2014 | THP-1 LPS/ATP IL-1B secretion, AlphaLISA, 16 h; hits give low values | actives 4.7% (n = 360,000); in the data active = activity change below about -50%; inconclusive = mostly about -30% to -49%; note: % is set by controls: 0 for no effect and ±100 for the full control effect
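THP-1 cells pretreated 1 hr with compounds (up to 57.5 uM final), then stimulated with LPS (250 ng/mL final) plus ATP (1.25 mM final); secreted IL-1B measured by AlphaLISA after 16 hr, decreased signal indicating inhibition.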
TDP1 cell noCPT = qHTS for Inhibitors of human tyrosyl-DNA phosphodiesterase 1 (TDP1): qHTS in cells in absence of CPT; DT40 Tdp1-/- hTDP1 cells, no CPT, ATP luminescence, 48 h; Potency, µM (doses to about 46.2 µM), for inactives: at the top dose activity change, negative = growth inhibition, usual class: inhibitors; actives 15% (n = 420,000); AID 686978, 2013; note: potency is the fitted concentration of half-maximal effect; % is set by controls: 0 for no effect and ±100 for the full control effect; nearly all actives have a fitted effect of over 55% in size
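No-CPT arm: Tdp1-/-;hTDP1 DT40 cells (400/well) plus compounds, incubated ≥48 hr at 37 °C. Readout CellTiter-Glo luminescence.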
Numbers without * were called inactive; u = inconclusive; x = no result given. Unless noted, calls come from the whole dose curve; as a rule, active = well fitted curve in the direction sought with a large enough effect; inconclusive = small, poorly fitted or top-dose-only effect, or another doubt; inactive = no such curve, though single readings can be large; an effect the other way counts as inactive or inconclusive.

SMILES	TDP1 cell CPT	MCF10A rerep	SW480 rereplic	BCR signal inh	IL1B secr inh	TDP1 cell noCPT
COCCCN1C(=O)c2ccc(C(=O)NCCc3ccccc3)cc2C1=O	3%	-2%	-4%	0%	15	-1%
COc1ccc(-c2noc(C3CCCN(C(=O)c4ccc(C)cc4)C3)n2)cc1 (centres undefined)	23µM*	16%	19%	6%	-70*	23µM*
FC(F)(F)c1ccc(C2[C@H]3CN(Cc4cccnc4)[C@H](c4ccccc4)C34CC2(c2cccnc2)C4)cc1 (some centres undefined)	23µM*	10%	0%	13%	-14	21µM*
CCCCOc1ccc(C(=O)NCC(=O)NCCOc2ccccc2OC)cc1	-16%	9%	0.92µM*	5%	-15	-7%
CC1CCN(S(=O)(=O)c2ccc3nc(Nc4cccc(C(F)(F)F)c4)ccc3c2)CC1	18µM*	x	x	x	x	u
FC(F)(F)c1ccc(-c2noc(-c3ccccc3Br)n2)cc1	16µM*	x	x	u	x	u
Cc1ccc(NC(=O)c2ccc3c(c2)C(=O)N(CC2CCCO2)C3=O)cc1C (centres undefined)	0%	29%	3%	u	27	-27%
COc1ccc2[nH]c(=O)c(CN(C(=O)C(C)C)c3ccccc3OC)cc2c1	u	1%	-1%	-9%	2	u
Cc1ccc(-c2cc3nc(-c4ccccc4)cc(N4CCOCC4)n3n2)cc1	-29%	16µM*	u	-15%	-14	u
c1ccc2c(Nc3nncs3)c3ccccc3nc2c1	u	-21%	-7%	6%	45	0%
O=C(NNC(=O)c1ccc(Cl)cc1Cl)c1csc(-c2cccnc2)n1	-11%	20%	u	1%	-4	u
Cc1nnc(NC(=O)CCn2c(=O)oc3ccccc32)s1	17%	2%	13%	0%	29	1%
Cc1cc(C)c(Cn2c(=O)n(CCCCC(=O)NCc3ccccc3Cl)c(=O)c3ccccc32)c(C)c1	-7%	x	x	x	x	-4%
Cc1c(C(=O)OC2CCCCC2)[nH]c2c1C(=O)CC(c1ccccc1Cl)C2 (centres undefined)	4.1µM*	x	x	x	x	2.1µM*
CCCCOc1cccc(C(=O)N(Cc2ccccc2)C2CCS(=O)(=O)C2)c1 (centres undefined)	13µM*	4%	3%	5%	-11	15µM*
C[C@H]1CN(CCc2ccccc2)C(=O)[C@@H]1CC(=O)Nc1ccc(Br)cc1	-14%	x	x	x	10	-10%
O=C(NCCN1CCC(n2c(=O)[nH]c3ccccc32)CC1)c1ccccc1	-2%	x	x	x	5	-1%
O=C1CS/C(=N/N=C/c2c[nH]c3ccccc23)N1	13%	18µM*	129%	2%	x	-18%
COc1ccc(OC)c(N(CC(=O)NCCc2ccc(OC)c(OC)c2)S(=O)(=O)c2ccccc2)c1	u	3%	1%	1%	17	u
COc1ncc2nc(-c3ccccc3)c(=O)n(C)c2n1	-8%	x	x	x	x	-3%
COc1ccc(C(=O)N/N=C(\c2ccccc2)c2ccccn2)cc1	2.9µM*	u	u	-9%	-23	2.6µM*
CC(C)(C)c1ccc(C(=O)N2CCNCC2)cc1	-23%	8%	-7%	-4%	-3	-22%
Cc1cccc(OCCC(=O)Nc2ccc(C)c(S(=O)(=O)N3CCCCC3)c2)c1	u	22%	9%	7%	-72*	21µM*
Cc1cscc1-c1nc(NCC2CC2)nc2ccsc12	u	x	x	x	48	u
c1ccc(Sc2ncnc3ccccc23)cc1	u	u	-2%	u	x	u
SMILES	TDP1 cell CPT	MCF10A rerep	SW480 rereplic	BCR signal inh	IL1B secr inh	TDP1 cell noCPT
O=C1CN(C(=O)COc2ccc(Cl)cc2Cl)C(c2ccccc2)c2cc(F)ccc2N1 (centres undefined)	16µM*	x	x	x	x	u
CC(NC(=O)c1cccs1)C(c1cccs1)N1CCN(c2ccccc2)CC1 (centres undefined)	-24%	7%	-1%	4%	-12	-17%
CC(C)c1ccc(CNCc2ccccc2)cc1	-26%	-5%	0%	4%	-51*	-27%
COc1ccc(C(=O)/C(=C/O)N=Nc2ccc(F)cc2)cc1	u	u	u	25%	-99*	u
O=C1/C(=C/c2ccco2)SC(=S)N1CCC(=O)N1CCCCC1CCO (centres undefined)	-78%	-7%	-2%	u	-76*	21µM*
C=CCC[C@H](Cc1ccc(F)cc1)C(=O)OC[C@@H](Cc1c[nH]c2ccccc12)NC(=O)[C@@H](CC=C)CC(=O)N(CCO)Cc1ccccc1	u	u	u	u	-62*	u
COc1ccc2c(c1)CCCN2C(N)=Nc1ccc(Cl)cc1	u	-3%	-11%	1%	-63*	23µM*
CCOc1ccccc1N(CC(=O)NCCSCc1ccco1)S(=O)(=O)c1ccccc1	u	22%	10%	14%	-12	u
CC[C@]1(c2ccccc2)C(=O)N(C(=O)OC)N1C(=O)OC	21µM*	-5%	-1%	1%	-81*	16µM*
CC1(C)NC(=O)N(CC(=O)N2CCN(c3cccc(C(F)(F)F)c3)CC2)C1=O	u	2%	-8%	9%	10	u
